Compound activity deposited in PubChem BioAssay by ICCB-Longwood Screening Facility, Harvard Medical School.
Mtb MenB inh: blocks the Mycobacterium tuberculosis MenB enzyme | P9WNP5 | MenB enzyme assay, absorbance read-out | inhibition, % (no concentration beside the values) | 0.43% of 100,000 active; in the data active = inhibition above about 21%, passing the limit was not always enough
Target sequence (P9WNP5 whole entry, looked up): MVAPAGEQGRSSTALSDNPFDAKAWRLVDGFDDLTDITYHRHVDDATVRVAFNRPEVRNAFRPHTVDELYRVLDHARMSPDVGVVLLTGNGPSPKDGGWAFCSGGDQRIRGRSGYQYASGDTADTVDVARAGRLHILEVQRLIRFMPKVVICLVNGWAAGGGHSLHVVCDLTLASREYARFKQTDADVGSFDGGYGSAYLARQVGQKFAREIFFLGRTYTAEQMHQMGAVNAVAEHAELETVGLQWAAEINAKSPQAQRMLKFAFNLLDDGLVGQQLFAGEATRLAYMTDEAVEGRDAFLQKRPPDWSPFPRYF
Mtb MbtI inh: inhibitors of Mycobacterium tuberculosis siderophore enzyme MbtI; P9WFX0; purified MbtI enzyme, fluorescence intensity read-out; inhibition, % (no concentration beside the values); 0.89% of 100,000 active; in the data active = inhibition mostly above about 56%, no sharp cut-off; inactive = mostly below about 77%
Polio RdRp inh: poliovirus RNA polymerase inhibition | 0.66% of 150,000 active | % elongation, % (compound at 16.7 µg/mL) | poliovirus polymerase elongation, fluorescence polarization; active compounds read low | P03300; in the data active = % elongation below about 90%
AID504770: E. coli YBA685 growth inhibition, screen for V. cholerae RctB inhibitors; E. coli YBA685 rctB-dependent plasmid, OD600 growth, 3 h; active compounds read low; z-score (no concentration beside the values); 0.27% of 130,000 active; in the data active = z-score below about -2, passing the limit was not always enough
* = called active by the depositor; i = inactive; nt = not tested or not shown; ! = a repeat was not active. A selection: hits, their analogues and other compounds. The true share with any hit is near 1.5%.

SMILES	Mtb MenB inh	Mtb MbtI inh	Polio RdRp inh	AID504770
O=c1[nH]nc(SCc2ccccc2)c(=O)[nH]1	nt	0.8	nt	0.05
NC(=O)NC(=O)CSc1n[nH]c(-c2cccs2)n1	-22.1	86.8	100.0	-0.8
Cc1sc2nc(CCl)[nH]c(=O)c2c1C	nt	0.0	98.0	-0.5
COC(=O)COc1ccc(S(=O)(=O)Nc2ccc(C(F)(F)F)cc2)cc1	-0.1	-14.2	98.0	-0.85
O=C(CSc1n[nH]c(Cc2ccccc2)n1)NC1CCCCC1	-9.3	-9.2	98.0	0.85
CN1c2ccccc2N(C)C1c1ccc(O)cc1	-33.4	10.0	83.0*	-1.5
CCN(CCO)C1CC(=O)N(c2ccccc2C)C1=O (stereo not given)	4.9	99.7*	99.0	-0.75
CC(=O)Oc1cc(-c2cccc(C(F)(F)F)c2)c2oc(=O)sc2c1	-108.6	4.7	104.0	-0.1
CCCCCOc1ccc(NC(=O)Cn2c(-c3cncs3)nc3ccccc32)cc1	nt	nt	89.0*	nt
COc1ccccc1/C=C1/Sc2ccc(C(=O)N3CCN(c4ncccn4)CC3)cc2N(C)C1=O	-35.3	-4.3	103.0	0.6
CCOC(=O)c1cnc2ccccc2c1NCCc1ccccc1	-1.0	40.5	100.0	-0.8
C=CCn1c(-c2cccs2)nc(-c2ccccc2)c1-c1ccccc1	-15.7	i	103.0	-0.4
Cc1ccc(C(c2c(O)[nH]c(=S)[nH]c2=O)N2CCC(C)CC2)cc1 (stereo not given)	-49.2	65.7*	98.0	-0.45
O=S(=O)(c1cc(C(F)(F)F)ccc1Cl)N1CCN(Cn2c(CO)nc3ccccc32)CC1	-18.1	2.0	104.0	-1
CC(C)(C)Nc1n[nH]c(=S)s1	-2.7	73.5*	76.0*	0.05
S=c1nc(-c2ccccc2)[nH]n1CN1CCc2ccccc2C1	-12.9	95.7*	99.0	1.85
CN(C)C(=S)Nc1ccccc1OC(F)F	-13.9	87.7*	98.0	-0.95
CC(O)CNCc1ccccc1OCc1ccccc1F (stereo not given)	-2.4	0.7	104.0	-0.7
COc1ccc2c(c1)-c1nc(/N=C/c3ccc(C)o3)sc1CC2	-48.8	82.4*	97.0	-0.4
CC(C)n1nnnc1SCC(=O)c1ccc(F)cc1	27.8*	0.1	101.0	-0.3
CC(C(=O)O)c1ccc(N2Cc3ccccc3C2=O)cc1 (stereo not given)	-14.1	-4.0	102.0*!	0.45
O=C(Cc1ccccc1)Nc1nnc(-c2ccccc2Cl)s1	nt	nt	nt	-0.25
CC(C)CCNC(=O)Nc1cn(C)c(=O)c2ccccc12	-24.7	-22.3	100.0	-0.45
C=CCOn1c(=O)c(-c2ccc(OC)c(OC)c2)[n+]([O-])c2ccccc21	-43.3	77.9*	93.0	-0.5
Cc1ccc(C2=NN=C(NC(=O)CSc3nnc(C)s3)SC2)cc1	8.0	83.5*	99.0	-0.8
SMILES	Mtb MenB inh	Mtb MbtI inh	Polio RdRp inh	AID504770
Cc1cn(C2CC(O)C(CO)O2)c(=O)[nH]c1=O (stereo not given)	-26.1	-16.5	106.0	-0.35
CCC1(C)Cc2nc3nc(SCC(=O)OC)n(Cc4ccccc4)c(=O)c3cc2CO1 (stereo not given)	nt	nt	nt	-0.25
COC(=O)/C=C/S(=O)(=O)c1ccc(Br)cc1	-11.2	100.3*	104.0	-2.75*
CCOC(=O)c1oc2ccccc2c1N=Cc1c(O)[nH]c(=O)[nH]c1=O	-15.4	-125.7	102.0	0.4
O=C(CNc1ccccc1Cl)N/N=C1\CCCc2ccccc21	39.0*	7.2	102.0	-0.2
c1cc(NC2=NCCCCC2)ccc1NC1=NCCCCC1	nt	nt	nt	0.05
CC1CCCCC1NC(=O)COC(=O)c1ccc(Cl)c(S(N)(=O)=O)c1 (stereo not given)	-0.5	-3.3	105.0	-3.05*
COc1cc(/C=N/NC(N)=O)cc2sc(=O)oc12	-14.1	80.8*	99.0	-0.2
Cc1ccc(C)c(N2CCN(C(=O)Nc3cn(CC(C)C)c(=O)c4ccccc34)CC2)c1	nt	nt	77.0*	nt
CN(C)S(=O)(=O)c1cccc(C(=O)OCC(=O)NC2CC2)c1	-2.5	16.2	103.0	1
Cc1ccc(S(=O)(=O)N=C2C=CC(=NS(=O)(=O)c3ccc(C)cc3)C=C2)cc1	-10.2	71.5*	102.0	0
CCCCNC(=O)C1CCN(Cc2ccccc2OCC)CC1	-2.9	-0.7	102.0	-4.85
CC(=O)Nn1cc(C(=O)O)c2ccccc2c1=O	nt	11.8	nt	nt
Cc1ccc(CN(C)c2nc3ccccc3nc2NS(=O)(=O)c2ccc3c(c2)OCCO3)o1	-11.2	104.2	109.0	0.95
CN(C)S(=O)(=O)c1cc(C(=O)NCCc2ccccc2)c(Cl)cc1Cl	nt	nt	nt	0.55
CCOc1ccc(C2=C(C(C)=O)Sc3nnc(C)n3N2C(C)=O)cc1	nt	nt	79.0*	nt
O=C(Oc1cccc2cccnc12)c1cc(C(F)(F)F)cc(C(F)(F)F)c1	-14.7	-7.2	150.0	-3.25*
COc1ccc(Cc2nnc3n2N=C(c2ccc(C)c(C)c2)C(C)S3)cc1OC (stereo not given)	-17.7	47.3	87.0*	-0.2
Cn1cccc1/C=C/C(=O)O	-21.0	10.9	76.0*	-0.15
COc1cccc(CNC(=O)CSc2nc3cccnc3s2)c1OC	nt	nt	nt	0.15
CC(C)Cn1cc(NC(=O)NCc2ccccc2Cl)c2ccccc2c1=O	nt	nt	41.0*	nt
Cn1ncc(C(C#N)c2nc3ccccc3s2)c(Cl)c1=O (stereo not given)	-265.6	57.3*	140.0	-0.75
O=C(N/N=C/c1cccs1)C1=COCCO1	-11.3	39.5	102.0	-0.9
COC(=O)c1ccc2c(=O)[nH]c(COC(=O)c3cccnc3Nc3ccccc3OC)nc2c1	-6.1	-2.3	103.0	-4*
Cc1cc(C)c(S(=O)(=O)N2CCCCC2)cc1C	nt	nt	nt	-0.1
SMILES	Mtb MenB inh	Mtb MbtI inh	Polio RdRp inh	AID504770
C[C@H]1c2cccc(O)c2C(O)=C2C(=O)C3(O)C(O)=C(C(N)=O)C(=O)[C@@H](N(C)C)[C@@H]3[C@@H](O)[C@@H]21 (stereo not given in full)	-12.0	3.3	101.0	nt
CCN(Cc1ccc2c(c1)OCCO2)C(=S)NCc1ccco1	-30.9	88.7*	97.0	-0.3
O=c1[nH]cc(NCCO)c(=O)[nH]1	nt	-6.5	nt	0.65
COc1ccc(C)c2sc(=NC(=O)C(C)(C)C)n(C)c12	-19.2	-1.2	101.0	-0.6
Cc1cc(NS(=O)(=O)c2ccc(N3C(=O)C=CC3=O)cc2)no1	11.8	93.0*	98.0	2.25
CC(C)CNC(=O)c1ccccc1S(=O)(=O)N1CCCCC1	-23.0	93.6*	115.0	-0.95
CCOC(=O)c1sc(Br)nc1C	nt	nt	nt	0.95
S=C(Nc1ccc(Cl)cc1)NN1CCOCC1	-17.9	-6.8	105.0	2
On1ccccc1=S	11.8	92.2*	97.0	-5.35*
CC(C)C(=O)NCCN1CCOCC1	14.5	-0.7	102.0	0.25
O=C(NC(Cc1ccccc1)C(=O)OCc1ccccc1)c1cccs1 (stereo not given)	nt	-4.8	104.0	-0.2
CC(C)Cn1cc(NC(=O)NCc2cccc(Cl)c2)c2ccccc2c1=O	nt	nt	58.0*	nt
